Source: PubChem BioAssay AID624260 (Broad Institute, 2012)
The campaign covered roughly 44,000 compounds. About 30 (0.07%) were called active. Not shown: some 1% with an inconclusive outcome. Rule as the data show it: active = inhibition above about 54% (passing the limit was not always enough); inconclusive = no clear call, values can overlap the other calls. Shown is part of a subset that was picked to be rich in actives.

Molecular target: Histone-lysine N-methyltransferase NSD2 (Homo sapiens) (UniProt O96028)
Sequence (O96028 whole entry, looked up): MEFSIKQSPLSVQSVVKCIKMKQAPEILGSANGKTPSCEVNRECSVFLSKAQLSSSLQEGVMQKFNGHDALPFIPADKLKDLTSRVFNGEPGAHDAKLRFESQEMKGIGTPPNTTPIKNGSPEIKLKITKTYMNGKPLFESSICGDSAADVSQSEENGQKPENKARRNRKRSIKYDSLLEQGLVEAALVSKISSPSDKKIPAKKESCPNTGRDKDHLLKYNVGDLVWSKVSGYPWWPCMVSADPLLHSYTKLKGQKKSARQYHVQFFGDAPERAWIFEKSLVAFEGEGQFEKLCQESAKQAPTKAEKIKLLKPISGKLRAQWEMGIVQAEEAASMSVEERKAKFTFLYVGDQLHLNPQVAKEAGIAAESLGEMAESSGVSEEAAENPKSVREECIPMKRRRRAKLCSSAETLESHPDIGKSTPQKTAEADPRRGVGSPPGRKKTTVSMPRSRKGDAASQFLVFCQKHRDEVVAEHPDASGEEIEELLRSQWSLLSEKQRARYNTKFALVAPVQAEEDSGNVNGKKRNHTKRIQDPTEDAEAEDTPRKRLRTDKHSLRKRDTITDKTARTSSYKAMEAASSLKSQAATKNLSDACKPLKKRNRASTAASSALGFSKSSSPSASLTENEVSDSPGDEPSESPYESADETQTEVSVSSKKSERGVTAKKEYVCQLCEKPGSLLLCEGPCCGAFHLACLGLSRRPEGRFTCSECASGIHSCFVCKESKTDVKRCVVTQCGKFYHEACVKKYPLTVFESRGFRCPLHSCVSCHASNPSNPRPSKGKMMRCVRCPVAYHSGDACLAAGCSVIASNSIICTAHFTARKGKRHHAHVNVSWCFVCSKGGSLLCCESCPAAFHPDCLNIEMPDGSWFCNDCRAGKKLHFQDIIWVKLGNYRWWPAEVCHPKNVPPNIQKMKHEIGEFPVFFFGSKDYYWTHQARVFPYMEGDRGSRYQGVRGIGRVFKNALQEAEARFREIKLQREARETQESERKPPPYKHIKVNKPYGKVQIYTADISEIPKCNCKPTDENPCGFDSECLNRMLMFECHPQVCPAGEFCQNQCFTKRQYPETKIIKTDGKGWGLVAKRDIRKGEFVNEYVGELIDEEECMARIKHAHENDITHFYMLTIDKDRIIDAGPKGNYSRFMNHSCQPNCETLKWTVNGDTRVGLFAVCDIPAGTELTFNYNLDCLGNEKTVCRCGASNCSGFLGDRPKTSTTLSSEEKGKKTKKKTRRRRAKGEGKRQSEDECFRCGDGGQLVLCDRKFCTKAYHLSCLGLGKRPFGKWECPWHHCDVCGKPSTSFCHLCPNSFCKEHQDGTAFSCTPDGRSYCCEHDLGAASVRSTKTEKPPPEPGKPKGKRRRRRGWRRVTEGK
Assay: inhibitors of human NSD2, primary screen, biochemical, plate reader, single point (AID 624260);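 also: inhibitors reduce the monomethyl H3K36 fluorescence signal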
Details: NSD2-SET H3K36me1 DELFIA fluorescence, at 12.5 µM, active compounds read high

inhibition, inactive:
C[C@H](CO)N1C[C@H](C)[C@@H](CN(C)CC2CC2)Oc2ccc(NC(=O)CCCN(C)C)cc2CC1=O 3.07%
O=C(C[C@H]1CC[C@H](NC(=O)Nc2ccc(C(F)(F)F)cc2)[C@H](CO)O1)NCCN1CCCC1 -1.99%
C[C@@H]1CN([C@H](C)CO)C(=O)c2cc(-c3ccc(F)cc3)cnc2O[C@@H]1CN(C)C(=O)C1CCC1 8.32%
C[C@H](CO)N1C[C@H](C)[C@@H](CN(C)Cc2ccc(Cl)c(Cl)c2)Oc2ccc(NC(=O)Cn3cnnn3)cc2CC1=O -4.84%
COc1ccc(NC(=O)Nc2ccc3c(c2)C(=O)N([C@H](C)CO)C[C@@H](C)[C@H](CN(C)C(=O)Cc2ccccc2)OCCCC[C@H](C)O3)cc1 -2.17%
CNC[C@H]1Oc2cc(C#CCOC)ccc2S(=O)(=O)N([C@@H](C)CO)C[C@H]1C -0.881%
C[C@@H]1CN([C@H](C)CO)C(=O)c2cc(NC(=O)C3CCCCC3)ccc2O[C@@H](C)CCCCO[C@H]1CN(C)S(C)(=O)=O -14.3%
CCCNC(=O)C[C@H]1C[C@@H]2c3cc(NC(=O)C4CCOCC4)ccc3O[C@@H]2[C@@H](CO)O1 11%
COc1ccc(NC(=O)N(C)C[C@H]2Oc3cc(C#CCN(C)C)ccc3S(=O)(=O)N([C@@H](C)CO)C[C@@H]2C)cc1 5.29%
Cc1cc(C)c(/C=C2\C(=O)Nc3ccccc32)[nH]1 -2.13%
C[C@H](NC(=O)C[C@@H]1CC[C@H](NC(=O)CN2CCOCC2)[C@H](CO)O1)c1ccccc1 -3.53%
CCC(=O)N(C)C[C@@H]1Oc2cc(C#CCOC)ccc2S(=O)(=O)N([C@H](C)CO)C[C@H]1C -17.7%
C[C@H]1CN([C@@H](C)CO)C(=O)c2cc(C3=CCCCC3)cnc2O[C@H]1CN(C)Cc1ccncc1 3.39%
CCC(=O)N(C)C[C@H]1Oc2cc(C#CCOC)ccc2S(=O)(=O)N([C@H](C)CO)C[C@H]1C -1.1%
C[C@@H]1CN([C@@H](C)CO)S(=O)(=O)c2ccc(Br)cc2O[C@H]1CN(C)S(=O)(=O)c1ccccc1 0.606%
C[C@@H]1CN([C@H](C)CO)C(=O)c2cc(C3=CCCCC3)cnc2O[C@@H]1CN(C)C(=O)c1ccc2c(c1)OCO2 -0.482%
C[C@H](CO)N1C[C@H](C)[C@H](CN(C)CC2CCCC2)Oc2ncc(Br)cc2C1=O 0.26%
C[C@H]1CN([C@@H](C)CO)S(=O)(=O)c2ccc(-c3ccncc3)cc2O[C@@H]1CN(C)C(=O)CC1CC1 -0.24%
C[C@H]1CN([C@@H](C)CO)S(=O)(=O)c2ccc(Br)cc2O[C@H]1CN(C)C(=O)C1CC1 6.22%
CCCNC(=O)N(C)C[C@H]1Oc2ncc(C#Cc3ccncc3)cc2C(=O)N([C@@H](C)CO)C[C@@H]1C 4.58%
Cc1ccc(-c2cnc3c(c2)C(=O)N([C@H](C)CO)C[C@H](C)[C@@H](CN(C)S(C)(=O)=O)O3)cc1 4.66%
C[C@@H]1CCCCO[C@@H](CN(C)C(=O)Cc2ccccc2)[C@H](C)CN([C@@H](C)CO)C(=O)c2cc(NC(=O)Nc3ccc4c(c3)OCO4)ccc2O1 -3.09%
CC(C)CC#Cc1ccc2c(c1)O[C@H](CN(C)C(=O)c1cccnc1)[C@@H](C)CN([C@H](C)CO)S2(=O)=O 0.112%
CCCC#Cc1ccc2c(c1)O[C@H](CN(C)C(=O)c1ccncc1)[C@H](C)CN([C@H](C)CO)S2(=O)=O 5.45%
C[C@H](O)C#Cc1ccc2c(c1)O[C@H](CN(C)Cc1cccnc1)[C@H](C)CN([C@H](C)CO)S2(=O)=O 2.25%
COc1ccc(-c2cnc3c(c2)C(=O)N([C@@H](C)CO)C[C@@H](C)[C@H](CN(C)C)O3)cc1 9.08%
C[C@H](CO)N1C[C@H](C)[C@@H](CN(C)C)Oc2cc(C#Cc3ccccc3)ccc2S1(=O)=O -6.31%
C[C@H](CO)N1C[C@H](C)[C@@H](CN(C)S(=O)(=O)c2ccc(F)cc2)Oc2ccc(NC(=O)CCCCCC(=O)Nc3ccccc3N)cc2CC1=O -1.08%
C/C=C/c1ccc2c(c1)O[C@@H](CN(C)C(=O)c1ccncc1)[C@@H](C)CN([C@H](C)CO)S2(=O)=O 0.685%
C[C@@H]1CN([C@@H](C)CO)S(=O)(=O)c2ccc(C#Cc3ccccc3F)cc2O[C@H]1CN(C)C(=O)c1ccc2c(c1)OCO2 -0.635%
CC(=O)N(C)C[C@@H]1Oc2cc(-c3cccc(F)c3)ccc2S(=O)(=O)N([C@H](C)CO)C[C@H]1C -1.69%
COCC(=O)Nc1ccc2c(c1)[C@H]1C[C@H](CC(=O)NCc3ccccn3)O[C@H](CO)[C@H]1O2 2.78%
C[C@@H]1CCCCO[C@H](CN(C)C(=O)Cc2ccccc2)[C@H](C)CN([C@@H](C)CO)C(=O)c2cc(NS(=O)(=O)c3ccc(F)cc3)ccc2O1 6.79%
C[C@H](O)C#Cc1ccc2c(c1)O[C@@H](CN(C)C(=O)C1CC1)[C@H](C)CN([C@H](C)CO)S2(=O)=O 3.98%
C/C=C/c1cnc2c(c1)C(=O)N([C@@H](C)CO)C[C@@H](C)[C@H](CN(C)C(=O)c1cnccn1)O2 0.45%
C/C=C/c1ccc2c(c1)O[C@@H](CN(C)C(=O)Cc1ccccc1)[C@H](C)CN([C@@H](C)CO)S2(=O)=O 5.94%
O=C(C[C@H]1C=C[C@H](NC(=O)CN2CCOCC2)[C@@H](CO)O1)NCc1cccc(F)c1 -94.1%
C[C@H](CO)N1C[C@H](C)[C@@H](CN(C)S(=O)(=O)c2cccs2)Oc2ccc(NC(=O)Nc3ccc(C(F)(F)F)cc3)cc2CC1=O -1.82%
CN1CCN(C(=O)C[C@H]2C[C@H]3c4cc(NC(=O)C5CCC5)ccc4O[C@H]3[C@H](CO)O2)CC1 5.87%
O=C(C[C@@H]1C[C@@H]2c3cc(NS(=O)(=O)c4ccc(F)cc4)ccc3O[C@@H]2[C@@H](CO)O1)NCc1ccncc1 1.12%
C[C@H]1CN([C@@H](C)CO)C(=O)c2cccc(NC(=O)Nc3ccc(C(F)(F)F)cc3)c2O[C@H]1CN(C)CC1CCCCC1 1.34%
COc1ccc(NC(=O)N(C)C[C@@H]2OCc3ccccc3-c3c(n(C)c4ccccc34)C(=O)N([C@H](C)CO)C[C@H]2C)cc1 -10.2%
CCCC#Cc1cnc2c(c1)C(=O)N([C@@H](C)CO)C[C@@H](C)[C@@H](CN(C)Cc1ccccc1F)O2 4.92%
CC(=O)N(C)C[C@H]1Oc2cc(C#CCN(C)C)ccc2S(=O)(=O)N([C@H](C)CO)C[C@H]1C -0.922%
COCC#Cc1ccc2c(c1)O[C@@H](CN(C)S(C)(=O)=O)[C@H](C)CN([C@H](C)CO)S2(=O)=O -5.23%
Cc1ccc(-c2cnc3c(c2)C(=O)N([C@H](C)CO)C[C@@H](C)[C@H](CN(C)Cc2ccccc2C(=O)O)O3)cc1 12.9%
C[C@@H](NC(=O)C[C@H]1C[C@@H]2c3cc(NC(=O)C4CCC4)ccc3O[C@@H]2[C@@H](CO)O1)c1ccccc1 -3.13%
C[C@@H]1CN([C@H](C)CO)S(=O)(=O)c2ccc(/C=C/c3ccccc3)cc2O[C@@H]1CN(C)Cc1ccccc1 9.82%
C[C@@H]1CN([C@@H](C)CO)C(=O)c2cc(C3=CCCC3)cnc2O[C@@H]1CN(C)C(=O)Cc1ccncc1 -7.1%
COc1ccc(NC(=O)N(C)C[C@H]2Oc3ncc(C#C[C@@H](C)O)cc3C(=O)N([C@H](C)CO)C[C@H]2C)cc1 -13%
O=C(C[C@H]1C[C@@H]2c3cc(NC(=O)CC4CC4)ccc3O[C@@H]2[C@@H](CO)O1)NCc1cc(F)ccc1F 9.35%
CN(C)C(=O)C[C@@H]1C[C@@H]2c3cc(NC(=O)C4CCOCC4)ccc3O[C@@H]2[C@@H](CO)O1 -0.279%
CC(/C=C/C(=O)NO)=C\c1ccccc1OCc1ccc(COc2ccc3ccncc3c2)cc1 -5.12%
C[C@H](CO)N1C[C@H](C)[C@@H](CN(C)Cc2ccccn2)Oc2ncc(-c3cccc(F)c3)cc2C1=O 2.22%
Cc1noc(C)c1NC(=O)Nc1ccc2c(c1)C(=O)N([C@@H](C)CO)C[C@H](C)[C@@H](CN(C)Cc1ccncc1)OCCCC[C@@H](C)O2 -3.95%
C[C@@H]1CN([C@@H](C)CO)S(=O)(=O)c2ccc(C#C[C@@H](C)O)cc2O[C@@H]1CN(C)CC1CC1 4.62%
COc1ccccc1S(=O)(=O)N(C)C[C@H]1Oc2cc(C#CCC3CCCC3)ccc2S(=O)(=O)N([C@@H](C)CO)C[C@H]1C -4.13%

inhibition, active:
Cc1[nH]c(/C=C2\C(=O)Nc3ccc(S(=O)(=O)Cc4c(Cl)cccc4Cl)cc32)c(C)c1C(=O)N1CCC[C@@H]1CN1CCCC1 67.1%
